Targets with a hit are over-represented here; the source holds about 7,900 in all. About 0.6% of all pairs of compound and target were hits.
Tests used:
Assay in all cases: log2 fold change, soluble protein after heating vs DMSO (PISA); higher = thermal stabilisation; K562 cells, 10 uM, 30 min; active = over 0.2 and 3.5 SD of the protein, either way, in both replicates (recomputed)
[1] = compound: C#Cc1cccc(Nc2ncnc3cc(OCCOC)c(OCCOC)cc23)c1 [erlotinib]
Procedure, shortened: (§1)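 K562 cells at 2×10^6 cells/mL were exposed to 10 μM compound for 30 min, then aliquots were heated for 3 min across 48°C-58°C, pooled, and extracted in PBS containing 0.5% NP-40 at 4°C. The supernatant after 21,000xg for 90 min was taken as soluble protein and measured by TMTpro 16plex LC-MS/MS with channel sums equalised. Thermal stability is reported relative to control samples, with values from duplicates. Fold changes are given on a log2 scale.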

[2] = compound: C/C(=N\NC(=O)C1=CC(=CC=C1)S(=O)(=O)N2CCOCC2)/C3=C(C=CC(=C3)Cl)O
Procedure, shortened: as §1

[3] = compound: C1=CC(=C(C=C1Cl)C2=NC3=NC=CN=C3C(=N2)NC4=CC=NC=C4)F
Procedure, shortened: as §1

[4] = compound: C1=CC(=CC=C1C2=NC3=C(N2)C=C(C=C3)C(=O)N)OC4=CC=C(C=C4)Cl
Procedure, shortened: as §1

[5] = compound: C1=CC2=C(C=CC(=C2)/C=C\3/C(=O)NC(=NCC4=CC=CS4)S3)N=C1
Procedure, shortened: as §1

[6] = compound: C1=CC2=NC=CN=C2C=C1/C=C/3\C(=O)NC(=O)S3
Procedure, shortened: as §1

[7] = compound: C1=CC=C(C=C1)C2=NC(=C(N2)C3=CC=NC=C3)C4=CC(=C(C=C4)Cl)O
Procedure, shortened: as §1

[8] = compound: C1=CC=C2C(=C1)C3=NNC4=CC=CC(=C43)C2=O
Procedure, shortened: as §1

[9] = compound: C1CCN(C1)C(=O)NC2=CC=CC(=C2)NC3=NC=C(C(=N3)NCCC4=CN=CN4)Br
Procedure, shortened: as §1

[10] = compound: C1CN(CCC1(CC2=CC=C(C=C2)Cl)N)C3=NC=NC4=C3C=CN4
Procedure, shortened: as §1

Measured: log2 fold change

UFM1 (UniProt P61960)
Chain of UniProt P61960 (P61960 whole entry, looked up): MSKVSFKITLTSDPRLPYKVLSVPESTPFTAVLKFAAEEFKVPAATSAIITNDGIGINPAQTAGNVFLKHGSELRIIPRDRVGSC
inactive: [1] 0.026 | [2] 0.072 | [3] 0.093 | [4] 0.064 | [5] -0.015 | [6] -0.002 | [7] 0.12 | [8] 0.172 | [9] -0.297 | [10] 0.088

TRABD (UniProt Q9H4I3)
inactive: [1] -0.057 | [2] -0.023 | [3] -0.029 | [4] 0.016 | [5] 0.032 | [6] -0.049 | [7] 0.121 | [8] 0.074 | [9] -0.077 | [10] 0.071

USP15 (UniProt Q9Y4E8)
inactive: [1] 0.026 | [2] 0.078 | [3] 0.08 | [4] -0.015 | [5] 0.027 | [6] 0.031 | [7] 0 | [8] 0.012 | [9] -0.011 | [10] -0.031

VPS33A (UniProt Q96AX1)
Chain of UniProt Q96AX1 (Q96AX1 whole entry, looked up): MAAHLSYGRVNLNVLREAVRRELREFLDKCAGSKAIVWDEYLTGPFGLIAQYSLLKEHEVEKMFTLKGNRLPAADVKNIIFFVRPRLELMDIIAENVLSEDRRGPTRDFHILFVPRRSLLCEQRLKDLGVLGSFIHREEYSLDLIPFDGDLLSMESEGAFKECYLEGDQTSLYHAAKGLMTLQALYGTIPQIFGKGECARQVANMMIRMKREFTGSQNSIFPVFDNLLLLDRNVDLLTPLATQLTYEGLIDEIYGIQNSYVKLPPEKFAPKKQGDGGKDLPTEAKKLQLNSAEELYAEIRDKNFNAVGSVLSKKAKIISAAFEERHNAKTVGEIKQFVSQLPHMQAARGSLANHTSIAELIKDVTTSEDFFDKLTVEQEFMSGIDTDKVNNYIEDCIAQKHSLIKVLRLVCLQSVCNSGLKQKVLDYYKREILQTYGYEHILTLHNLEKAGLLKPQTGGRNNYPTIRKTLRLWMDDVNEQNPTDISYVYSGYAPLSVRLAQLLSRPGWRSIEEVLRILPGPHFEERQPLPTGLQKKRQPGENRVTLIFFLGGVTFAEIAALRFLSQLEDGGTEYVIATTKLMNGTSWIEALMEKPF
inactive: [1] 0.025 | [2] 0.035 | [3] -0.054 | [4] -0.01 | [5] 0.057 | [6] 0.013 | [7] 0.005 | [8] -0.023 | [9] -0.051 | [10] -0.083

WDR4 (UniProt P57081)
Chain of UniProt P57081 (P57081 whole entry, looked up): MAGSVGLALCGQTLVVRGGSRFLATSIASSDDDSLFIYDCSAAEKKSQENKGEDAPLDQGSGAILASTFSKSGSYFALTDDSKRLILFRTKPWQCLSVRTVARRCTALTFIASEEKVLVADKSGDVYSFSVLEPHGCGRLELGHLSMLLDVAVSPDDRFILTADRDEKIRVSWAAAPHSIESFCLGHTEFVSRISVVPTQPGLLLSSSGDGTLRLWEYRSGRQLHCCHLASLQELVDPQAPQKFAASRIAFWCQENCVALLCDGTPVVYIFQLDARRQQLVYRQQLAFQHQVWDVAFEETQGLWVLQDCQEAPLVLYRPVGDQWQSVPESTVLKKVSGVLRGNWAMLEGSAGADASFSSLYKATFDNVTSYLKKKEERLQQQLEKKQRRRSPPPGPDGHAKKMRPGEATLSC
inactive: [1] 0.058 | [2] 0.106 | [3] 0.131 | [4] -0.012 | [5] -0.046 | [6] 0.223 | [7] 0.061 | [8] 0.011 | [9] 0.031 | [10] 0.053

TMEM189-UBE2V1 (UniProt I3L0A0)
inactive: [1] -0.014 | [2] 0.025 | [3] 0.015 | [4] 0.019 | [5] 0.055 | [6] -0.047 | [7] 0.028 | [8] -0.009 | [9] 0.02 | [10] 0.058

TRAPPC11 (UniProt Q7Z392)
inactive: [1] 0.044 | [2] 0.136 | [3] -0.027 | [4] 0.017 | [5] 0.105 | [6] 0.059 | [7] 0.027 | [8] 0.062 | [9] -0.019 | [10] -0.001

WDR62 isoform 4 (UniProt O43379)
inactive: [1] 0.046 | [2] 0.015 | [3] -0.118 | [4] 0.055 | [5] -0.016 | [6] 0.046 | [7] -0.05 | [8] -0.041 | [9] 0 | [10] 0.014

VDAC1 (UniProt P21796)
Chain of UniProt P21796 (P21796 whole entry, looked up): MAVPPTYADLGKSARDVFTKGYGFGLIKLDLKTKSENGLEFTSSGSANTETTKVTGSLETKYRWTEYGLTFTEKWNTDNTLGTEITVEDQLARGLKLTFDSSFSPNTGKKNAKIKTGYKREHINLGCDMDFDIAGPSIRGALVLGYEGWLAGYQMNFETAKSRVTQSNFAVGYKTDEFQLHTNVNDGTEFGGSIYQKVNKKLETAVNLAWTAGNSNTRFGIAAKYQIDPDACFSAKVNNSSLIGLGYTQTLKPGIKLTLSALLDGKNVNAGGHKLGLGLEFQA
inactive: [1] -0.006 | [2] 0 | [3] 0.039 | [4] -0.003 | [5] -0.023 | [6] 0.006 | [7] -0.004 | [8] 0.005 | [9] 0.006 | [10] 0.067

VPS8 (UniProt Q8N3P4)
Chain of UniProt Q8N3P4 (Q8N3P4 whole entry, looked up): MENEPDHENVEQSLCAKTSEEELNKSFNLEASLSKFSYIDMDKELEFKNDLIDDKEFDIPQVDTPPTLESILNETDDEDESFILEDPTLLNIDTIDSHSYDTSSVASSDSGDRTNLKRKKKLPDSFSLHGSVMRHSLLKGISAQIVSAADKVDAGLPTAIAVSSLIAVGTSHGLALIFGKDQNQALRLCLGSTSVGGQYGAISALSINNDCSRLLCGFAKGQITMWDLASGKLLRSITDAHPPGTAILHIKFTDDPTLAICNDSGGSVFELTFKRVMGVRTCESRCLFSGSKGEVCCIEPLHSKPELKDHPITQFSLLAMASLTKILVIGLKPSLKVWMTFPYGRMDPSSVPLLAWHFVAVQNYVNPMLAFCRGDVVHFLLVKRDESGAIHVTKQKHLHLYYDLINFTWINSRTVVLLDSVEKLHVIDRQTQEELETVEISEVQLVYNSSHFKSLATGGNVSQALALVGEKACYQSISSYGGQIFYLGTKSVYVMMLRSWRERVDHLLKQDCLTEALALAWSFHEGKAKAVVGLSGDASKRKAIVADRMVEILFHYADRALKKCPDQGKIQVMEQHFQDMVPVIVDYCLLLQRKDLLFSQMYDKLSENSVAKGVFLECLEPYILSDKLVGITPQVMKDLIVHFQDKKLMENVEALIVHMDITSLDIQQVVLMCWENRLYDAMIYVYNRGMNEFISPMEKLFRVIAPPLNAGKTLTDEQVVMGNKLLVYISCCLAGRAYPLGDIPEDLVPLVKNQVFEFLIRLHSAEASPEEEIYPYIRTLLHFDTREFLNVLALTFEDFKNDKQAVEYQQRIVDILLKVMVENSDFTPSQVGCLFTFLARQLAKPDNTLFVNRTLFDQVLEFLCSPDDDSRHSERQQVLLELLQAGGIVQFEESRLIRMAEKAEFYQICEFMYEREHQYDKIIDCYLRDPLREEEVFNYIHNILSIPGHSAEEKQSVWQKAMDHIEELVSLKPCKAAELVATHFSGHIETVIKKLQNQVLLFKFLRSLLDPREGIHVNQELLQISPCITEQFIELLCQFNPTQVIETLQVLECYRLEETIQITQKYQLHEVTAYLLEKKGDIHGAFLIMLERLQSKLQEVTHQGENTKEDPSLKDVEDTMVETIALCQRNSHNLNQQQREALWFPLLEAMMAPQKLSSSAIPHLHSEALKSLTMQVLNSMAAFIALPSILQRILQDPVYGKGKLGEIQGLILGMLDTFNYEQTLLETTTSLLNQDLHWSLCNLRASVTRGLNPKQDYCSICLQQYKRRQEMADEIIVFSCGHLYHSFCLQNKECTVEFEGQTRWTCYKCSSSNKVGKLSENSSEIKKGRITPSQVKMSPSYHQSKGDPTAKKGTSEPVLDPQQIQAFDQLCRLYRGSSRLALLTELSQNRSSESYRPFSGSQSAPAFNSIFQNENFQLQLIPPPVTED
inactive: [1] 0.005 | [2] 0.036 | [3] 0.017 | [4] -0.024 | [5] 0.016 | [6] 0.031 | [7] 0.041 | [8] 0.012 | [9] 0.026 | [10] 0.027

UBC (UniProt P0CG48)
Chain of UniProt P0CG48 (P0CG48 whole entry, looked up): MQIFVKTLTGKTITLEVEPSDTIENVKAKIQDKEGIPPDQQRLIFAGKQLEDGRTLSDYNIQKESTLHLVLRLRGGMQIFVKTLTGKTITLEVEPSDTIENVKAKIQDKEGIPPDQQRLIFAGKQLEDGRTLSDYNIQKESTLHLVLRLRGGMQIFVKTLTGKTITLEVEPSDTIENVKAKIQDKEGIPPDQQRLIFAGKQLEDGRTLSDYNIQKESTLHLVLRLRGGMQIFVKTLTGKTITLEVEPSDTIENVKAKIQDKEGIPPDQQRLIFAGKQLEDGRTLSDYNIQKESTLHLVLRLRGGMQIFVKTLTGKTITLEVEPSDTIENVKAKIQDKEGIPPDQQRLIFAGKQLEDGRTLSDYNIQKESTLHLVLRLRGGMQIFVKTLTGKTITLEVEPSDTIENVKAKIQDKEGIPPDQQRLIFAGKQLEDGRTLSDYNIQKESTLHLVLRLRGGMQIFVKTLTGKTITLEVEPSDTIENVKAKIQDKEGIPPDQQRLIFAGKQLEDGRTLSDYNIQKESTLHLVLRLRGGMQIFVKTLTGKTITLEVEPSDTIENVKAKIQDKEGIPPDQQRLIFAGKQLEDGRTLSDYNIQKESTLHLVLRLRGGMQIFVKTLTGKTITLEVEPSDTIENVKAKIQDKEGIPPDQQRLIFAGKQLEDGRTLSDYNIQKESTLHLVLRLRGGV
inactive: [1] -0.007 | [2] -0.021 | [3] -0.004 | [4] 0.011 | [5] 0.024 | [6] -0.044 | [7] -0.054 | [8] 0.009 | [9] 0.043 | [10] -0.041

XPNPEP1 isoform 3 (UniProt Q9NQW7)
Chain of UniProt Q9NQW7 (Q9NQW7 whole entry, looked up): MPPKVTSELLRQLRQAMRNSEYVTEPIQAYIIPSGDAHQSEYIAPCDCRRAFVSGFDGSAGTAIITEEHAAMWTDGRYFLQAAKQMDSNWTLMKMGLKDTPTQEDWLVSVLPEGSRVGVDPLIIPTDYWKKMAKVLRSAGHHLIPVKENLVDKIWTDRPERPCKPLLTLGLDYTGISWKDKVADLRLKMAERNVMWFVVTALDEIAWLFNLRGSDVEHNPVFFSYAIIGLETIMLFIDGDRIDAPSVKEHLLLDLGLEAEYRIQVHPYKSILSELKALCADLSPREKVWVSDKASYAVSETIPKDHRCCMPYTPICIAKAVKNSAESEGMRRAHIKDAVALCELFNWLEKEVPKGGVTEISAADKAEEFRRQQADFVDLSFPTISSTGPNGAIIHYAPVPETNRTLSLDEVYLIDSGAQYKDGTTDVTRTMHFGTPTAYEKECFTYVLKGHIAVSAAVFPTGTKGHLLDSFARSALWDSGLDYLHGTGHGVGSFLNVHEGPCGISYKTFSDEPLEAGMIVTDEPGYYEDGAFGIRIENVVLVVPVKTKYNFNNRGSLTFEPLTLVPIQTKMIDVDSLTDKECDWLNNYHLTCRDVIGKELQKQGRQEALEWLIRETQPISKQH
inactive: [1] -0.005 | [2] -0.069 | [3] 0.067 | [4] 0.022 | [5] 0.076 | [6] -0.003 | [7] 0.048 | [8] 0.04 | [9] 0 | [10] 0.033

XPO5 (UniProt Q9HAV4)
inactive: [1] 0.011 | [2] 0.103 | [3] 0.105 | [4] -0.005 | [5] 0.011 | [6] 0.016 | [7] 0.023 | [8] -0.019 | [9] -0.024 | [10] -0.001

WDR37 isoform 2 (UniProt Q9Y2I8)
inactive: [1] 0.039 | [2] 0.006 | [3] -0.097 | [4] 0.012 | [5] -0.026 | [6] -0.204 | [7] 0.006 | [8] -0.144 | [9] 0.01 | [10] -0.088

UTP4 (UniProt Q969X6)
Chain of UniProt Q969X6 (Q969X6 whole entry, looked up): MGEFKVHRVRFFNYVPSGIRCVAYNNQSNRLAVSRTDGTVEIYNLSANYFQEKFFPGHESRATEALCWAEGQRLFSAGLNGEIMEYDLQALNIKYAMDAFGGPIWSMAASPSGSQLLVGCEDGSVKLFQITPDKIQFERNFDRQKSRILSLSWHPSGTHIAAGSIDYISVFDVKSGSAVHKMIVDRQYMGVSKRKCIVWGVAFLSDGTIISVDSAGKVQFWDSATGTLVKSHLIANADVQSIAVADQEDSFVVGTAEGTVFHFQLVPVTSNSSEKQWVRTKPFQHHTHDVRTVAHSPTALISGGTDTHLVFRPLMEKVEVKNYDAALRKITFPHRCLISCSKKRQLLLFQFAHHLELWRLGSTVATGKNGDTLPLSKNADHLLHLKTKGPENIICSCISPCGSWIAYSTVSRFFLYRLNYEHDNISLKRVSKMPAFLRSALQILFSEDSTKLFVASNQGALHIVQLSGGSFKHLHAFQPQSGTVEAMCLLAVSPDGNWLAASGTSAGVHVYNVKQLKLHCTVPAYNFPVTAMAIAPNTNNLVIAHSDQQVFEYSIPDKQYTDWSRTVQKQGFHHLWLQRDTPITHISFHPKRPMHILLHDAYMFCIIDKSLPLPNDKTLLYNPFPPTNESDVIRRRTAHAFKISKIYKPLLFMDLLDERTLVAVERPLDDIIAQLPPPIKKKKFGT
inactive: [1] -0.05 | [2] -0.07 | [3] -0.009 | [4] 0.005 | [5] -0.082 | [6] 0.026 | [7] -0.022 | [8] 0.012 | [9] 0 | [10] 0.06

Source: the supplement of paper PMC10849652
